Assay results as given in PubChem BioAssay (NCATS).
Inconclusive results are not listed. Calls of active or inactive are those of the source. Unless noted, calls come from the whole dose curve; as a rule, active = well fitted curve in the direction sought with a large enough effect; inconclusive = small, poorly fitted or top-dose-only effect, or another doubt; inactive = no such curve, though single readings can be large; an effect the other way counts as inactive or inconclusive.

Legend:
[1] = target: D(1A) dopamine receptor (Homo sapiens) (UniProt P21728); test: HTS Assay for Allosteric Agonists of the Human D1 Dopamine Receptor: Primary Screen for Agonists (AID 488981); note: 0% is about no effect
Chain of D(1A) dopamine receptor (Homo sapiens) (P21728 whole entry, looked up): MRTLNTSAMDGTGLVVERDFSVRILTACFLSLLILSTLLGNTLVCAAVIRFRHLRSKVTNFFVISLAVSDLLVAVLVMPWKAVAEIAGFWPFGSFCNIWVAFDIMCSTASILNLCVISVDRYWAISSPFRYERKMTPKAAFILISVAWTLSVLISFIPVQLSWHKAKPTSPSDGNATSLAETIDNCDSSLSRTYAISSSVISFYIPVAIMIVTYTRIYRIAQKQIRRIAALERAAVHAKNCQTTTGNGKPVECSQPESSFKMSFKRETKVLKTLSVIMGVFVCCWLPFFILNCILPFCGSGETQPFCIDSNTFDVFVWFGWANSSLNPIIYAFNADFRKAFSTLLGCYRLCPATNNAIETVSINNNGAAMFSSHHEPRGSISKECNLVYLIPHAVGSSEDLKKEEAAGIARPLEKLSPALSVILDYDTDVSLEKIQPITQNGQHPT
How it was run: (§1)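 Calcium flux in an inducible, force-coupled HEK293 Trex D1 line (overnight at 30 C): agonist mode is the 180 s kinetic read after compound; potentiator mode is the following 180 s read after dopamine at EC20.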

[2] = target: D(1A) dopamine receptor (Homo sapiens) (UniProt P21728); test: HTS Assay for Allosteric Agonists of the Human D1 Dopamine Receptor: Primary Screen for Potentiators (AID 488982); note: 0% is about no effect
How it was run: as §1

[3] = target: D(1A) dopamine receptor (Homo sapiens) (UniProt P21728); test: HTS Assay for Allosteric Agonists of the Human D1 Dopamine Receptor: Primary Screen for Antagonists (AID 488983);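 note: calcium flux response to an EC80 dopamine challenge measured with no-wash dye; % is set by controls: 0 for no effect and ±100 for the full control effect; nearly all actives have a fitted effect of over 65% in size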
How it was run: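 Cells are induced with tetracycline and incubated overnight at 30 C, then loaded with calcium dye for 30 to 90 minutes at room temperature. Compound addition is followed by a 180 s read, then an EC80 dopamine addition and another 180 s read.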

[4] = Validation screen for small molecules that induce genotoxicity in human embryonic kidney (HEK293T) cells expressing luciferase-tagged ELG1 (AID 493106); note: 0% is about no effect
How it was run: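 Luminescence from an ELG1-luciferase fusion serves as the read-out, rising when genetic stress elevates ELG1 protein. HEK293T reporter cells (2,000 per well) received 23 nL compound, incubated 16 hr at 37 °C, then ONE-Glo for 30 min at room temperature.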

[5] = target: ATPase family AAA domain-containing protein 5 (Homo sapiens) (UniProt Q96QE3); test: Validation screen for small molecules that inhibit ELG1-dependent DNA repair in human embryonic kidney (HEK293T) cells expressing luciferase-tagged ELG1 (AID 493107);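 note: cells co-treated with the DNA-damaging agent 5-fluorouridine alongside compound; series mostly up to about 46 µM; % is set by controls: 0 for no effect and ±100 for the full control effect; inhibitors lower the ELG1-luciferase luminescence signal; nearly all actives have a fitted effect of over 70% in size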
Chain of ATPase family AAA domain-containing protein 5 (Homo sapiens) (Q96QE3 whole entry, looked up, the tested form may be a part): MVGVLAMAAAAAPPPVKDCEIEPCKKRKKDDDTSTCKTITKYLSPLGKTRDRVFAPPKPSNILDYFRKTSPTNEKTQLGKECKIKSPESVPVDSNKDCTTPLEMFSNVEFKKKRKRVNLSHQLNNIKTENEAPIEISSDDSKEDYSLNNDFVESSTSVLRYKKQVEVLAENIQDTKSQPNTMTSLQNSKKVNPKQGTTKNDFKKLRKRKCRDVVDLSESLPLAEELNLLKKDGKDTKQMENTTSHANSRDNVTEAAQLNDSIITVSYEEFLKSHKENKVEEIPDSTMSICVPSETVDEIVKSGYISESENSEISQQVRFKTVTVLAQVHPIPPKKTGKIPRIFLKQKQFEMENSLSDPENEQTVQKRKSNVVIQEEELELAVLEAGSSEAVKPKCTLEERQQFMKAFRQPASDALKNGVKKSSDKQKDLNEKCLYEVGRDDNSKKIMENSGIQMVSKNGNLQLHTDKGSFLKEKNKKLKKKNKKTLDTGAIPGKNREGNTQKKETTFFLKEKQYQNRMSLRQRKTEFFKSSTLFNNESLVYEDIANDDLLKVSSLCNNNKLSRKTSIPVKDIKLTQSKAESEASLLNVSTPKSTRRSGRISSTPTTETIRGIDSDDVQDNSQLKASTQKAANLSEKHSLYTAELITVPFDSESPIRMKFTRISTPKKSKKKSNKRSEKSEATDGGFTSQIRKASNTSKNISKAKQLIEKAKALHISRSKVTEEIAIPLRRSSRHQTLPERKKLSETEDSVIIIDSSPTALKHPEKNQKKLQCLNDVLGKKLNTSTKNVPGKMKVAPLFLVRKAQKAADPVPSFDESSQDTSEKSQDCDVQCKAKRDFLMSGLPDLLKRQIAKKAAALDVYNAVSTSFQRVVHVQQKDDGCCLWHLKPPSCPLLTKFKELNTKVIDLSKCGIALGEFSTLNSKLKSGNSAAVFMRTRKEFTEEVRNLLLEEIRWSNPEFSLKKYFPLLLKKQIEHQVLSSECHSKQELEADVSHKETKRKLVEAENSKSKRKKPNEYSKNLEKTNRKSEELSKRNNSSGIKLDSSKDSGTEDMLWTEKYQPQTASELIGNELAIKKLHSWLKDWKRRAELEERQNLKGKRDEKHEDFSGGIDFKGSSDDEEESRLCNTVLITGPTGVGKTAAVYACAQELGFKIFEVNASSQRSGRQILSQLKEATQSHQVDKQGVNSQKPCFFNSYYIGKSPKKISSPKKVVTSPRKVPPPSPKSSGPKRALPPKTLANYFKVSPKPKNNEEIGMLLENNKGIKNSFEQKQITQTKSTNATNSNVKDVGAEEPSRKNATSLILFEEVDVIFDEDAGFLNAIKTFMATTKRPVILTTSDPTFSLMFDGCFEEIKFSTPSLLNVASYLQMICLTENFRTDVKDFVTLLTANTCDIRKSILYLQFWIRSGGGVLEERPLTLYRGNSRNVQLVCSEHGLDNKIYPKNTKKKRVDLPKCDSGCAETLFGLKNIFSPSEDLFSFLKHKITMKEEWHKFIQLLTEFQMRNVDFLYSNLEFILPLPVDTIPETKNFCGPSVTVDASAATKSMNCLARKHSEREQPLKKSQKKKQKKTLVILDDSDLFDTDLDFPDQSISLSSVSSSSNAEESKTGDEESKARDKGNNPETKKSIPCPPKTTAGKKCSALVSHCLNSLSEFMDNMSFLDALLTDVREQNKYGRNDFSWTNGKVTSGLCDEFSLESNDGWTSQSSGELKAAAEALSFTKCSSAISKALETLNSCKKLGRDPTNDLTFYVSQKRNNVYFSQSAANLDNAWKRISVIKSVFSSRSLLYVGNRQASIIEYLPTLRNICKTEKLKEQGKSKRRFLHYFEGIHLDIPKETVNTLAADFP
How it was run: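 Luminescence from ONE-Glo, developed 30 min at room temperature, served as read-out of ELG1-luciferase levels. Beforehand, reporter HEK293T cells received 5-fluorouridine plus test compound for 16 hr at 37 °C.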

[6] = target: Thyrotropin-releasing hormone receptor (Homo sapiens) (UniProt P34981); test: qHTS for Small Molecule Agonists and Allosteric Enhancers of Human TRH Receptor: Validation Screen for Agonists (AID 493127;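 active = calcium activation more than 3 SD above the typical response in the agonist read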;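 note: intracellular calcium rise by fluo-8 fluorescence before TRH EC20 addition; 0% is about no effect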); conditions: TRH receptor agonist cell assay; at 2 µM; stronger effect = higher value
Chain of Thyrotropin-releasing hormone receptor (Homo sapiens) (P34981 whole entry, looked up): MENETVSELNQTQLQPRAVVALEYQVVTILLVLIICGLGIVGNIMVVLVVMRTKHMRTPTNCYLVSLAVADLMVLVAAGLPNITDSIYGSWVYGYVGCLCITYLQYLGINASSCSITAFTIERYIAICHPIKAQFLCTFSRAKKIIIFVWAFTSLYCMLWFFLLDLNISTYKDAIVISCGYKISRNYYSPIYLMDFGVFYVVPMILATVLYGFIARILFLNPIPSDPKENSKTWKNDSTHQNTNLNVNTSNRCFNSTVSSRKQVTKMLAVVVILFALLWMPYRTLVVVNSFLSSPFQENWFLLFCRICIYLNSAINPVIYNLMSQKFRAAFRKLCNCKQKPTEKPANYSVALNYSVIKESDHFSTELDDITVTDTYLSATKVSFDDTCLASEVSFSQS
How it was run: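 Cells 2000/well, 10% FCS, 18 h 33.5C/5% CO2 → fluo-8 Ca dye, RT 30 min–1.5 h → FDSS baseline 10 × 1 s → compound added → 230 cycles (1 s/cycle) agonist mode. TRH controls.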

[7] = Nrf2 qHTS screen for inhibitors: Validation (AID 493153; active = well fitted inhibition curve with a large enough effect in the main read-out, with a control signal flat, not every such curve was filed as active); conditions: viability change: measured here: cytotoxicity max response
How it was run: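 Luminescence from an ARE-firefly luciferase reporter in A549 cells gives Nrf2 inhibition; an earlier CellTiter-Fluor fluorescent read flags cytotoxicity. Cells in 5% FBS OPTI-MEM received compound dilution series for 18-24 h at 37°C.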

[8] = target: Galactokinase (Homo sapiens) (UniProt P51570); test: qHTS Validation Assay for Inhibitors of Human Galactokinase (GALK) (AID 493189); note: 0% is about no effect
Chain of Galactokinase (Homo sapiens) (P51570 whole entry, looked up): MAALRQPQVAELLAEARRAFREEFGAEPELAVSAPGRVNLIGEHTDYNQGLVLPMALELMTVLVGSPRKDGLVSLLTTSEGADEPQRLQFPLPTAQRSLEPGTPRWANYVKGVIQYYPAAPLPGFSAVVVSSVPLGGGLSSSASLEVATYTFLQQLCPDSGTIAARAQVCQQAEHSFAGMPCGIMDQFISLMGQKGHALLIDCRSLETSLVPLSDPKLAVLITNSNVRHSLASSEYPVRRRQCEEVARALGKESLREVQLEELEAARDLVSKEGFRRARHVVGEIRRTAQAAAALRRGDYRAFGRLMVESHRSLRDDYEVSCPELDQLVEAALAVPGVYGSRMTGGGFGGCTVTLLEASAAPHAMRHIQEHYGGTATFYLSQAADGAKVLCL
How it was run: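 GALK (5 nM) with 35 uM ATP and 100 uM galactose in HEPES pH8.0, MgCl2, NaCl, DTT, BSA; 1 h at room temperature. Residual ATP read by Kinase-Glo Plus luminescence after 10 min.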

[9] = target: Phosphoglycerate kinase, glycosomal (Trypanosoma brucei brucei) (UniProt P07378); test: qHTS Validation Assay to Find Inhibitors of Phosphoglycerate Kinase (AID 504547);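 note: control wells lack PGK and mark full inhibition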
Chain of Phosphoglycerate kinase, glycosomal (Trypanosoma brucei brucei) (P07378 whole entry, looked up): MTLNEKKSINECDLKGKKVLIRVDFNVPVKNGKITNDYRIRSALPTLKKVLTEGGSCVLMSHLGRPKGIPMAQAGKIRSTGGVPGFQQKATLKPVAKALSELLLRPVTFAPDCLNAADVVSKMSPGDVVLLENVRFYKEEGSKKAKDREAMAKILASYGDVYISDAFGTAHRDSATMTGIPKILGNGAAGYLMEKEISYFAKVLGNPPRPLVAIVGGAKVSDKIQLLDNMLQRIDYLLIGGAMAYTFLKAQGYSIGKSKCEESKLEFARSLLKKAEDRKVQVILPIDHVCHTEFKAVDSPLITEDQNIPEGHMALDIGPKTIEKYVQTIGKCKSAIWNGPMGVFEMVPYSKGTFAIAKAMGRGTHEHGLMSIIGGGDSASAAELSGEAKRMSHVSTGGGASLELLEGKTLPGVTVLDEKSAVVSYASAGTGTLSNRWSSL
How it was run: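 Inhibition of the enzyme is judged by a Kinase-Glo Plus luminescent signal following a one-hour incubation at room temperature. Because 1,3-BPG is unstable, it is made in situ by GAPDH at 100nM final; no-PGK wells define the baseline.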

[10] = target: phosphoglycerate mutase (Leishmania major) (UniProt Q4Q090); test: qHTS Validation Assay to Find Inhibitors of Phosphoglycerate Mutase (AID 504548);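 note: end-point luminescence from Kinase-GloPlus after the PGAM reaction; series mostly up to about 58 µM; % is set by controls: 0 for no effect and ±100 for the full control effect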
Chain of phosphoglycerate mutase (Leishmania major) (Q4Q090 1-553): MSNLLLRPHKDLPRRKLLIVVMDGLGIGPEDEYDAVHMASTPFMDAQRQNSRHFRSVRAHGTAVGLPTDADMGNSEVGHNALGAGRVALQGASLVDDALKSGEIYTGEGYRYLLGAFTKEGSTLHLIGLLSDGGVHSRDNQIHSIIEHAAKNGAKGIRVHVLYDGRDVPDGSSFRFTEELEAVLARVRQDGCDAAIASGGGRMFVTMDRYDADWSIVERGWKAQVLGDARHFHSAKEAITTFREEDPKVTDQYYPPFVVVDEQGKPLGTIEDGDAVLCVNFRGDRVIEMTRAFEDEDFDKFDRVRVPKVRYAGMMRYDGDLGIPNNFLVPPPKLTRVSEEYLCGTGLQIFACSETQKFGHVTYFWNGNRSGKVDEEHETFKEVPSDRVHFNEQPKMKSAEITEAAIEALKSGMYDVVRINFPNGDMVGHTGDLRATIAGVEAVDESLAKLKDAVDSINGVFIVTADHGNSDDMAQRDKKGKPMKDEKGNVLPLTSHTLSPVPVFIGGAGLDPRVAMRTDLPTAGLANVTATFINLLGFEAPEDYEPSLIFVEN
How it was run: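 L. major PGAM (1.25nM final) was added to substrate buffer and pinned compound, incubated 45 minutes at room temperature, then Kinase-GloPlus added; luminescence read after 10 minutes. Buffer: 100 mM TEA pH 7.6, 5 mM MgCl2, 0.01% Tween-20.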

[11] = qHTS for Inhibitors of ATXN expression: Validation (AID 588378); note: series mostly up to about 57 µM; % is set by controls: 0 for no effect and ±100 for the full control effect; nearly all actives have a fitted effect of over 75% in size
How it was run: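 Luminescence from an ATXN2-FFLuc reporter in HEK293 cells served as read-out after 24 h compound treatment at 37 degrees C; CellTiter-Fluor fluorescence was recorded first to assess viability.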

[12] = target: DNA dC->dU-editing enzyme APOBEC-3G (Homo sapiens) (UniProt Q9HC16); test: qHTS for inhibitors of Vif-A3G interactions: Validation (AID 588379); note: 0% is about no effect
How it was run: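 HeLa cells stably expressing Vif and A3G-eYFP, 700 cells/well, incubated overnight at 37 deg C, then exposed to compound overnight at 37 deg C. Inhibition of Vif-mediated degradation read as increased yellow fluorescence (Ex 488/Em 500-530) by laser-scanning cytometry.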

[13] = target: Voltage-gated inwardly rectifying potassium channel KCNH2 (Homo sapiens) (UniProt Q12809); test: qHTS Assay for Small Molecule Inhibitors of the Human hERG Channel Activity (AID 588834);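 note: top concentration of the series differs between compounds; % is set by controls: 0 for no effect and ±100 for the full control effect; lower thallium flux fluorescence means stronger hERG block; nearly all actives have a fitted effect of over 50% in size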
How it was run: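 U2OS cells transduced with hERG via BacMam (MOI ~100), plated 2000/well, loaded with FluxOR thallium dye, compound ~10 min, then stimulation buffer; fluorescence decrease read kinetically; AC50 from Hill fits.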

[14] = target: Glutaminase kidney isoform, mitochondrial (Homo sapiens) (UniProt O94925); test: qHTS for Inhibitors of Glutaminase (GLS): LOPAC Validation (AID 624146); note: potency is the fitted concentration of half-maximal effect; nearly all actives have a fitted effect of over 60% in size
Chain of Glutaminase kidney isoform, mitochondrial (Homo sapiens) (O94925 whole entry, looked up, canonical isoform): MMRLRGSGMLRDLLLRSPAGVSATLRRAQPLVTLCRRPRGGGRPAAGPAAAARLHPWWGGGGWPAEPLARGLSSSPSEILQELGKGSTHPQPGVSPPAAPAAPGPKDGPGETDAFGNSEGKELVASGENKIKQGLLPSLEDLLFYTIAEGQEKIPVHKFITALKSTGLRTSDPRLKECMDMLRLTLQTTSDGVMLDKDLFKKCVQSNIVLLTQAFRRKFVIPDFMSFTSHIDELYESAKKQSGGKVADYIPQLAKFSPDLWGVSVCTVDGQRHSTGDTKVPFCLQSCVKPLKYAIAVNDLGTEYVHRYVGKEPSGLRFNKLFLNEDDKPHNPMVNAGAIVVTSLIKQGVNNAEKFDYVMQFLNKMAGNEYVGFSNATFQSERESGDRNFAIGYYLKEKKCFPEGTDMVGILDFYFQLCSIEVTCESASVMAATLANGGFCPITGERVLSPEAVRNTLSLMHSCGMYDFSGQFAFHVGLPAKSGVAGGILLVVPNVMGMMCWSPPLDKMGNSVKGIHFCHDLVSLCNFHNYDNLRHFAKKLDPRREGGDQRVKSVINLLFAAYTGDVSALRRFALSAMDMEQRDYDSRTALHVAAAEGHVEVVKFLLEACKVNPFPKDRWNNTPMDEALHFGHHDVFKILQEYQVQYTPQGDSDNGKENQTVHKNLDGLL
How it was run: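 Read-out is an Amplex red fluorescence increase coupled through glutamate oxidase and HRP, measured before and after 30 min room-temperature incubation. hKGA is in 45 mM KH2PO4 (pH 8.2) with 0.02% Tween-20; glutamine added as 1mM solution.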

[15] = qHTS of Trypanosoma Brucei Inhibitors: LOPAC Validation (AID 624147); note: 0% is about no effect
How it was run: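 Quantitative HTS: titrated library compounds versus trypanosomal pyruvate kinase in TEA buffer (pH 7.2) containing KCl, MgCl2, BSA and Tween-20. Reactions were initiated with ADP, 130 uM final. Kinase-Glo Plus luminescence was read after 45 min at RT.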

[16] = target: Glucagon-like peptide 1 receptor (Homo sapiens) (UniProt P43220); test: qHTS of GLP-1 Receptor Agonists: LOPAC Validation (AID 624148);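 note: luminescence from a luciferase reporter switched on by cAMP; 0% is about no effect; higher luminescence signal means agonism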
How it was run: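 Agonism scored as increased luciferase luminescence driven by cAMP in HEK293 clones carrying GLP-1R. Cells settled 12 hours, received compound for 4-6 hr at 37 deg C, 5% CO2, and were read after 12 min detection reagent at RT.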

[17] = qHTS of Nrf2 Activators: LOPAC Validation (AID 624149); note: 0% is about no effect
How it was run: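 Luminescence read-out of ARE-luciferase activation: AREc32_Fluc cells treated with compounds for 24 hr at 37 deg C, then lysed with Steady-Glo for 30 min at room temperature before reading.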

[18] = HTS Assay for Allosteric Antagonists of the Human D2 Dopamine Receptor: Hit Validation in HTRF (AID 624455);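 note: stable D1 dopamine receptor cell line scored for blocking the D1 response; % is set by controls: 0 for no effect and ±100 for the full control effect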
How it was run: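 First, antagonism was screened by calcium flux in a force-coupled, inducible Hek293 Trex D2 line challenged with EC80 dopamine. Hits then went into an HTRF assay in cells stably expressing D1, testing inhibition of the D1 response.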

[19] = target: Arylsulfatase A (Homo sapiens) (UniProt P15289); test: qHTS screen for enhancers of Arylsulfatase A (ASA1): LOPAC Validation Assay (AID 720538); note: 0% is about no effect
How it was run: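 SV40-transformed skin fibroblasts from an MLD patient (ASA-I179S) were treated with compounds for 48h at 37 degree C, then lysed with 0.5mM pNCS final substrate for 14h at room temperature; NaOH stop, fluorescence read (Ex=525 nm; Em=598 nm).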

[20] = qHTS for compounds that reverse cellular toxicity of Amyloid beta (A-beta) peptide in yeast: LOPAC Validation Assay (AID 720559);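 note: plate controls were DMSO for no effect and equimolar ferric chloride plus clioquinol rescue for full effect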
How it was run: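 Yeast cells expressing toxic A-beta were combined with pinned compounds in growth medium and incubated 48 hr at 30 C. Growth was read as absorbance at 600 nm and normalized to DMSO and to an equimolar FeCl3/clioquinol positive control.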

N#C/C(=C\c1ccc(O)c(O)c1)C(=O)Nc1ccccc1
active: Potency [14] 631 nM
inactive: outcome [1] | outcome [2] | outcome [3] | Potency [4] | Potency [5] | activation [6] 5.88% | outcome [7] | outcome [8] | Potency [9] | outcome [10] | Potency [11] | Potency [12] | Potency [13] | outcome [15] | outcome [16] | outcome [17] | outcome [18] | Potency [19] | outcome [20]
-12%: viability change [7]
